Assay outcomes: PubChem BioAssay, National Center for Advancing Translational Sciences (NCATS)
Shiga inhibitor = Shiga toxin inhibition; Vero cells, Shiga toxin protein synthesis inhibition reporter; inhibition, % at 38.7 µM; 9.2% of 290,000 active; in the data active = inhibition mostly above about 28%, no sharp cut-off; inactive = mostly below about 43%; note: 0% is about no effect
Tb PYK inh = inhibitors of Trypanosoma brucei pyruvate kinase | Q57TT1 | TbPYK enzyme, Kinase-Glo Plus ATP luminescence, 45 min | Potency, µM (highest dose often 76.8 µM), for inactives: top-dose activity, negative = inhibition, actives largely listed as inhibitors | 0.12% of 410,000 active; note: potency is the fitted concentration of half-maximal effect; % is set by controls: 0 for no effect and ±100 for the full control effect; nearly all actives have a fitted effect of over 50% in size
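Assay buffer: 50 mM TEA pH 7.2, 100 mM KCl, 10 mM MgCl2, 0.05% BSA, 0.01% Tween-20. Pyruvate kinase from T. brucei plus substrate met compound, then ADP (130 uM final). Luminescence was read post 45 min RT.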
Giardia FBPA inh = blocks Giardia fructose-bisphosphate aldolase activity; 0.71% of 290,000 active; Potency, µM (highest dose often 59.6 µM), inactives show top-dose activity, negative = inhibition, most hits filed as inhibitors; AID 2451; purified Giardia FBPA; note: potency is the fitted concentration of half-maximal effect; % is set by controls: 0 for no effect and ±100 for the full control effect; nearly all actives have a fitted effect of over 55% in size
Target sequence (A8B2U2 whole entry, looked up): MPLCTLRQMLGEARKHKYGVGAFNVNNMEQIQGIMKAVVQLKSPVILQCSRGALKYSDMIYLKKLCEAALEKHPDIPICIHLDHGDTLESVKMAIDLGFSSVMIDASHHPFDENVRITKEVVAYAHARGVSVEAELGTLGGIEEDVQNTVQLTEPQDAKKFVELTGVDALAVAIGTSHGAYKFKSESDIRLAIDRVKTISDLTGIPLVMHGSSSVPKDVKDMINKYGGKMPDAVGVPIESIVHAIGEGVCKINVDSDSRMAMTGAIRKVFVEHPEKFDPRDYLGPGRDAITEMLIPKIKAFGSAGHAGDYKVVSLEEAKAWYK
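Giardia FBPA (40 nM reagent) was preincubated 10 min at RT with compound (up to 57.5 uM final), then substrate plus GAPDH/TPI/NAD/arsenate coupling system with diaphorase/resazurin was added; resorufin fluorescence (525/598 nm) was read after 20 min.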
LmPK inhibitor = inhibitors of Leishmania mexicana pyruvate kinase. Q27686. purified LmPK, Kinase-Glo ATP luminescence, 1 h. Potency, µM (top dose mostly 57.5 µM), inactives show at the top dose activity change, negative = inhibition, most hits filed as inhibitors. 0.37% of 290,000 active. AID 1721; note: potency is the fitted concentration of half-maximal effect; % is set by controls: 0 for no effect and ±100 for the full control effect
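Pyruvate kinase activity monitored as ATP production (luciferase luminescence). Conditions: 0.1 nM enzyme, 0.5 mM PEP, 0.1 mM ADP, 1 h, RT; normalized against uninhibited and no-enzyme wells.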
Cycloheximide cs = affects cycloheximide protein synthesis inhibition readout, counter-screen. 12% of 300,000 active. AID 2314. cell reporter, cycloheximide protein synthesis inhibition counterscreen. max response, %; in the data active = max response mostly above about 13%, no sharp cut-off; inactive = mostly below about 14%; note: read at 38.3 µM for the half of the compounds with a filed dose; 0% is about no effect
Sm TGR block = blocks Schistosoma mansoni thioredoxin glutathione reductase; purified TGR, DTNB reduction, TNB absorbance 405 nm; 3% of 360,000 active; Potency, µM (top dose mostly 114 µM), for the others: at the highest dose activity change, negative = inhibition, actives largely listed as inhibitors; AID 485364; note: potency is the fitted concentration of half-maximal effect; % is set by controls: 0 for no effect and ±100 for the full control effect; nearly all actives have a fitted effect of over 60% in size
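Kinetic colorimetric format: TGR-catalysed, NADPH-driven DTNB reduction monitored via TNB absorbance. Enzyme dispensed at 20 nM; compound exposure 15 min at room temperature before reaction start.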
Active calls of the source: *; ? = inconclusive; . = no result shown; [ ] = remark or other dose. Many of the other results were omitted from the sample, so hits are more common in it than they were. Unless noted, calls come from the whole dose curve; as a rule, active = well fitted curve in the direction sought with a large enough effect; inconclusive = small, poorly fitted or top-dose-only effect, or another doubt; inactive = no such curve, though single readings can be large; an effect the other way counts as inactive or inconclusive.

SMILES	Shiga inhibitor	Tb PYK inh	Giardia FBPA inh	LmPK inhibitor	Cycloheximide cs	Sm TGR block
COC(=O)c1ccc(N2C(=O)CC(N3CCC(n4c(=O)[nH]c5ccccc54)CC3)C2=O)cc1 (stereo not drawn)	14.8	-8.3%	0.0%	-0.4%	-1.6	35.5µM*
C/C(=N\NC(=O)C(O)c1ccccc1)c1ccc(C)s1 (stereo not drawn)	.	7.7%	.	.	.	.
O=C(Nc1cccc(F)c1)C1CCN(c2nc3ccccc3nc2C(F)(F)F)CC1	.	-0.1%	.	.	.	12.4%
Cc1c(O)ccc(/C=N/Nc2nc(-c3cccnc3)nc3ccccc23)c1O	48.6*	1.6%	0.4%	0.8%	58.8*	-3.5%
O=C(CSc1ccc(-c2ccco2)nn1)NC1CCCC1	14.4	-3.7%	-4.5%	-5.7%	0.5	17.8µM*
Cc1cc(C)nc(SCc2ccc(C(=O)N/N=C/c3ccco3)cc2)n1	-12.4	-19.5%	-17.5%	4.3%	-2.5	31.6µM*
O=C(Nc1ccccc1)c1snc2c(=O)[nH]cnc12	18.4	-16.1%	6.2%	-0.8%	15.7*	15.2%
COc1ccc(Nc2nc(-c3c[nH]c4ccccc34)cs2)cc1	67.0	-11.7%	-2.6%	-0.5%	32.1*	5.0%
O=C1NC(=O)C(=CC=Cc2ccccc2)S1	.	-2.5%	.	.	.	.
CCc1ccc(N2C(=O)NC(=O)/C(=C\C=C\c3ccco3)C2=O)cc1	17.5	-9.5%	-16.6%	1.4%	21.9*	11.2µM*
COc1ccc(OC)c(CCNC(=O)C(C)n2c(C)c3cnn(-c4ccccc4)c(=O)c3c2C)c1 (stereo not drawn)	.	1.8%	.	.	.	3.4%
COc1ccc(-n2c(=O)c3ccccc3n(Cc3cccc(C)c3)c2=O)cc1	.	5.0%	.	.	.	2.2%
O=C(NCCc1ccccc1)C(=O)Nc1ccc2c(c1)OCCO2	74.0*	4.1%	4.3%	8.1%	27.4*	3.1%
CCc1nc2ccc(C(=O)N3CCN(C(C)=O)CC3)cn2c1N(C=O)Cc1ccc(OC)cc1	.	2.0%	.	.	.	.
O=C(c1cccc(F)c1)N1CCC2(CCN(Cc3cc(C(F)(F)F)cc(C(F)(F)F)c3)CC2)CC1	.	0.0%	0.9%	.	.	.
Cc1ccc(S(=O)(=O)C(CNC(=O)C(=O)NCCc2ccc(Cl)cc2)c2ccco2)cc1 (stereo not drawn)	.	-0.1%	.	.	.	?
O=C(O)CCNc1cc2ccccc2cc1C(=O)O	20.4	-26.4%	4.46µM*	9.6%	-4.0	27.6%
CC(=O)N1c2ccccc2C2(O)N=C(C)SC12 (stereo not drawn)	35.4	12.6µM*	?	16.6%	12.4*	-7.9%
CC(C)C(NC(=O)/C(=C/c1ccco1)NC(=O)c1ccc(Br)o1)C(=O)O (stereo not drawn)	-4.9	1.2%	-18.9%	13.8%	-1.1	35.5µM*
O=C(NC(=S)NCCC1=CCCCC1)c1cccnc1	40.2*	-1.1%	-0.5%	9.0%	14.1*	-9.4%
COCCCNC(=O)CCn1c(=O)c2ccccc2n(CC(=O)Nc2c(C)cc(C)cc2C)c1=O	.	1.4%	.	.	.	-1.6%
Cc1ccc(Cn2ccsc2=NC(=O)COC(=O)c2ccc(O)cc2O)cc1	135.2*	-5.5%	-5.2%	-9.6%	37.6*	-10.6%
Cc1ccc(S(=O)(=O)N2CCCCC2C(=O)NCc2ccco2)cc1 (stereo not drawn)	21.6	-2.9%	-1.0%	-0.3%	0.2	20µM*
O=C(Nc1nc2ccc(F)cc2s1)C1=COCCO1	.	?	.	.	.	-4.8%
Cc1ccccc1C(=O)NCC(=O)N1CCN(c2ccccn2)CC1	.	-3.2%	.	.	.	.
SMILES	Shiga inhibitor	Tb PYK inh	Giardia FBPA inh	LmPK inhibitor	Cycloheximide cs	Sm TGR block
COc1ccc(C2=CC3=CC(=O)C(C)(O)C(=O)C3=CO2)cc1 (stereo not drawn)	.	.	-6.5%	.	.	.
O=C(NCCc1ccccc1)c1cc(S(=O)(=O)N2CCOCC2)ccc1F	45.2	-1.2%	2.6%	1.0%	18.9*	0.5%
CCOc1ccc2nc(NC(=O)c3cnccn3)sc2c1	62.2*	-1.7%	2.2%	-22.1%	32.3*	0.2%
O=C(NCCNC(=O)Nc1ccc(Cl)cc1)Nc1ccc(Cl)cc1	.	-19.5%	.	.	.	.
CC(C)(C)c1ccc(-c2n[nH]c(=S)n2-c2ccccc2)cc1	-12.9	?	20.1%	?	0.6	-0.6%
CC(=O)NC(Cc1ccc(N(CCCl)CCCl)cc1)C(=O)O (stereo not drawn)	4.0	-9.7%	0.0%	1.2%	-1.2	?
COc1cccc(CN2CC(C(=O)NCCOc3ccccc3)CCC2=O)c1 (stereo not drawn)	17.0	1.7%	.	8.8%	19.5*	0.9%
S=C(NCCC1=CCCCC1)Nc1ccc(Cl)cc1	62.8*	2.8%	0.6%	2.8%	44.3*	-9.9%
COc1ccc(CNC(=O)C(=O)NCC(c2ccco2)S(=O)(=O)c2ccc(Cl)cc2)cc1 (stereo not drawn)	.	5.0%	.	.	.	11.2µM*
C/C(=C1/C(=O)N(c2ccc([N+](=O)[O-])cc2)N=C1c1ccccc1)N(C)C	33.1	.	4.5%	2.0%	24.5*	-3.2%
CCOc1ccc(-c2ccc(SCC(=O)NC3CCCCC3)nn2)cc1	39.3	-7.6%	-0.5%	1.4%	16.7*	2.4%
CC1Cc2cc(S(=O)(=O)NCc3ccccc3)ccc2N1C(=O)C1CCC1 (stereo not drawn)	7.9	-2.9%	18.7%	1.0%	-2.2	1.1%
O=C(Nc1ccccc1)c1nccn1Cc1ccc(F)cc1	63.6*	-13.0%	-9.6%	8.0%	28.0*	-0.3%
Brc1ccccc1CN1CCN(Cc2c[nH]c3ccccc23)CC1	.	22.0%	.	.	.	.
Cn1c(=O)oc2cc(S(=O)(=O)CCC(=O)N3CCN(c4ccccc4F)CC3)ccc21	-8.5	0.6%	10.0%	7.6%	-2.5	-14.5%
O=C(NCCc1ccc2c(c1)OCCO2)c1ccccc1F	91.4*	7.5%	0.4%	-9.7%	69.7*	5.6%
CCN(CC(=O)NCc1ccc(F)cc1)C(=O)c1ccc2c(c1)OCO2	.	3.0%	.	.	.	2.8%
Cc1ccc2nc(NCc3ccccc3)c(C#N)cc2c1	35.6	-0.9%	?	0.5%	19.9	1.6%
CSc1ccc(CCNC(=O)Cn2ncc3c(=O)oc4ccc(C)cc4c32)cc1	.	-3.1%	.	.	.	1.6%
COc1ccccc1C(=O)NC1CCN(C(=O)Nc2ccc(F)cc2)CC1	4.3	1.2%	4.2%	7.0%	0.3	-10.2%
CCC(=O)NC(=S)Nc1ccc(Cl)cn1	5.2	-5.9%	-16.1%	-4.0%	26.3	9.8%
COc1ccc(-c2csc(Nc3ccccc3)n2)cc1	97.2*	3.1%	-11.7%	-6.4%	29.3*	-3.6%
Cc1ccc(C(C(=O)NC(C)(C)C)N(Cc2ccco2)C(=O)Cn2nnc(-c3cccs3)n2)cc1 (stereo not drawn)	6.5	4.8%	1.1%	2.4%	-1.6	1.4%
CCOc1ccc(Nc2ncnc3c2c(-c2ccccc2)cn3-c2cccc(C)c2)cc1	.	6.1%	.	.	.	7.1%
